This is an account of results in PubChem BioAssay (EPA / NIEHS).

Test [1] is described as follows: ATG_CRE_CIS: Attagene CIS-FACTORIAL HepG2 Assay for human cAMP Responsive Element (CRE) binding protein 3 (AID 2282926). The settings on record: HepG2 CRE cis-reporter, Attagene multiplexed mRNA; actives raise or lower the signal. The essentials: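 Transfected HepG2 were treated for 24 hours, then RNA was extracted and reporter cDNA amplified with sequence-specific primers. Labelled fragments were separated by capillary electrophoresis, and the CRE signal was fitted bidirectionally with DMSO as baseline.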

Test [2] concerns the target CCAAT/enhancer-binding protein beta (Homo sapiens) (UniProt P17676). As to the kind of experiment: ATG_C_EBP_CIS: Attagene CIS-FACTORIAL HepG2 Assay for human CCAAT/Enhancer Binding Protein (C/EBP) beta (AID 2282927). The conditions noted are these: HepG2 Attagene cis-factorial transcription factor reporter; actives raise or lower the signal. The essentials: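 HepG2 transiently transfected with multiplexed reporter units under cis-regulatory promoters reporting endogenous C/EBPb activity. After 24 h exposure, reporter mRNA assayed by RT-PCR, fluorescent labelling, HpaI digestion and capillary electrophoresis; bidirectional fitting versus DMSO.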

The nature of test [3]: ATG_CMV_CIS: Attagene CIS-FACTORIAL HepG2 Assay for human CMV (Internal Marker) (AID 2282928).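 Further: endpoint acts as a background internal control marker rather than a target.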 The conditions noted are these: HepG2 CMV promoter reporter, transcription factor profiling; actives raise or lower the signal. An outline of the steps:
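Endogenous transcription factor activity read in HepG2 via transfected cis-promoter reporter units. After 24 h dosing, reporter mRNA measured by RT-PCR/capillary electrophoresis; gain or loss of signal fit relative to DMSO.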

The nature of test [4]: ATG_DR4_LXR_CIS: Attagene CIS-FACTORIAL HepG2 Assay for human Liver X Receptor (LXR), DR4 submotif (AID 2282929). The settings on record: HepG2 Attagene DR4 cis-reporter, mRNA transcription; actives raise or lower the signal. The essentials: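 After transient transfection with multiplexed cis-promoter reporter units, HepG2 cells received test chemicals for 24 h. Reporter mRNA induction, detected by fluorescence after RT-PCR and capillary electrophoresis, was scored relative to DMSO.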

Test [5] deals with Aryl hydrocarbon receptor (Homo sapiens) (UniProt P35869). As to the kind of experiment: ATG_Ahr_CIS: Attagene CIS-FACTORIAL HepG2 Assay for human Aryl Hydrocarbon Receptor (Ahr) (AID 2282930). The conditions noted are these: HepG2 AhR cis-factorial reporter transcription; actives raise or lower the signal. The essentials: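 HepG2 cells transiently transfected with cis-element-driven multiplexed reporter units; endogenous AhR activity read as reporter mRNA 24 h after dosing, via RT-PCR, 6-FAM labelling, HpaI digestion and capillary electrophoresis. Bidirectional fit relative to DMSO.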

Test [6] is described as follows: ATG_AP_1_CIS: Attagene CIS-FACTORIAL HepG2 Assay for human Activator Protein 1 (AP-1) (AID 2282931). The conditions noted are these: HepG2 Attagene cis-factorial AP-1 reporter mRNA; actives raise or lower the signal. The essentials:
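After 24 h incubation with test chemical, RNA from transfected HepG2 cells was reverse-transcribed, amplified, fluorescently labelled and digested before capillary electrophoresis. Reporters were driven by cis-regulatory promoters; activity fitted bidirectionally versus DMSO.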

Test [7] can be described thus: ATG_AP_2_CIS: Attagene CIS-FACTORIAL HepG2 Assay for human Activator Protein 2 (AP-2) (AID 2282932). The conditions noted are these: HepG2 AP-2 cis-reporter, Attagene transcription factor profiling; actives raise or lower the signal. The essentials: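 HepG2 cells transiently transfected with cis-element reporter units and exposed for 24 h. Reporter mRNA measured by RT-PCR, FAM labelling, HpaI digestion and capillary electrophoresis. Changes in either direction fitted relative to DMSO.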

Test [8] can be described thus: ATG_BRE_CIS: Attagene CIS-FACTORIAL HepG2 Assay for human Bone Morphogenetic Protein (BMP) Response Element (BRE) (AID 2282933). The settings on record: HepG2 BMP response element reporter, Attagene transcription factor profiling; actives raise or lower the signal. An outline of the steps:
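Endogenous transcription factor activity at a BMP response element was monitored in transfected HepG2 cells 24 h after dosing. Fluorescent RT-PCR products were resolved by capillary electrophoresis, and activity was fitted in both directions versus DMSO.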

In test [9] the target is Retinoic acid receptor alpha (Homo sapiens) (UniProt P10276). As to the kind of experiment: ATG_DR5_RAR_CIS: Attagene CIS-FACTORIAL HepG2 Assay for human Retinoic Acid Receptor Alpha (RARE), DR5 submotif (AID 2282934). The settings on record: HepG2 Attagene cis-factorial RARE DR5 reporter, mRNA; actives raise or lower the signal. The essentials:
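HepG2 cells transiently transfected with multiplexed reporter units; DR5 cis-element drives reporter through endogenous transcription factors. After 24 h dosing, reporter mRNA quantified by RT-PCR, fluorescent labeling, HpaI digestion and capillary electrophoresis; bidirectional fitting versus DMSO.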

For test [10], the target named is Transcription factor E2F1 (Homo sapiens) (UniProt Q01094). As to the kind of experiment: ATG_E2F_CIS: Attagene CIS-FACTORIAL HepG2 Assay for human E2F Transcription Factor 1 (AID 2282935). The conditions noted are these: HepG2 Attagene cis-reporter, E2F reporter RNA transcripts; actives raise or lower the signal. An outline of the steps: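 Endogenous E2F1 activity read through cis-promoter reporter units transfected into HepG2. After 24 h compound treatment, reporter mRNA measured by RT-PCR, HpaI digestion and capillary electrophoresis. Bidirectional fit versus DMSO.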

The nature of test [11]: ATG_E_Box_CIS: Attagene CIS-FACTORIAL HepG2 Assay for human Enhancer Box (E-box) (AID 2282936). The conditions noted are these: HepG2 E-box cis-reporter transcription, actives raise or lower the signal. An outline of the steps:
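HepG2 cells transiently transfected with multiplexed cis-element reporter units, dosed 24 h; reporter mRNA quantified by RT-PCR, 6-FAM labelling, HpaI digestion and capillary electrophoresis. E-box (USF1) signal fitted bidirectionally vs DMSO.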

Test [12] in a line: ATG_M_61_CIS: Attagene CIS-FACTORIAL HepG2 Assay for M61 Transcription Factor (Internal Marker) (AID 2282937). The settings on record: HepG2 Attagene CIS-FACTORIAL M61 internal marker reporter; actives raise or lower the signal. The essentials:
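Using transiently transfected HepG2 liver cells, reporter transcript levels were assessed 24 h post-dosing by RT-PCR and capillary electrophoresis. Changes in either direction were fitted relative to DMSO controls.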

Test [13] in a line: ATG_EGR_CIS: Attagene CIS-FACTORIAL HepG2 Assay for human Early Growth Response 1 (EGR1) (AID 2282938). The settings on record: HepG2 Attagene CIS-FACTORIAL EGR reporter mRNA; actives raise or lower the signal. An outline of the steps: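 Fluorescent capillary-electrophoresis signal of reporter cDNA fragments serves as read-out. HepG2 cells bear transiently transfected cis-promoter reporter units and are exposed 24 h; gain- or loss-of-signal is fitted against DMSO.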

A short description of test [14]: ATG_M_19_CIS: Attagene CIS-FACTORIAL HepG2 Assay for M19 Transcription Factor (Internal Marker) (AID 2282939). The conditions noted are these: HepG2 Attagene CIS-FACTORIAL M19 internal marker reporter; actives raise or lower the signal. An outline of the steps:
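Background-control endpoint from a multiplexed HepG2 reporter panel. Cells carrying cis-regulated reporter constructs are treated 24 h, then reporter transcripts are amplified, fluorescently labelled and sized by capillary electrophoresis. DMSO defines baseline.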

Test [15] can be described thus: ATG_Ets_CIS: Attagene CIS-FACTORIAL HepG2 Assay for human Erythroblast Transformation Specific (ETS) (AID 2282941). The conditions noted are these: HepG2 ETS cis-reporter transcription, actives raise or lower the signal. The essentials: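 Steps: transfect HepG2 with multiple reporter units; treat compound 24 h; isolate RNA, DNase-treat, reverse-transcribe; PCR-amplify, label with 6-FAM, digest with HpaI; separate by capillary electrophoresis. Activity fitted both directions versus DMSO.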

For test [16], the target named is Hepatocyte nuclear factor 3-beta (Homo sapiens) (UniProt Q9Y261). The test is described as follows: ATG_FoxA2_CIS: Attagene CIS-FACTORIAL HepG2 Assay for human Forkhead box A2 (FOXA2) (AID 2282942). The conditions noted are these: HepG2 cis-reporter transcription factor activity, 24 h; actives raise or lower the signal. An outline of the steps: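 Fluorescence signal of reporter cDNA fragments, separated by capillary electrophoresis, reflects endogenous transcription factor activity in transfected HepG2 after 24 h. Both increases and decreases fitted against DMSO.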

Test [17] in a line: ATG_FoxO_CIS: Attagene CIS-FACTORIAL HepG2 Assay for human Forkhead box O (FoxO) (AID 2282943). The conditions noted are these: HepG2 Attagene cis-reporter, FoxO element, mRNA; actives raise or lower the signal. The essentials: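 HepG2 cells transiently transfected with cis-element-driven reporter units report endogenous FoxO activity. After 24 h chemical exposure, reporter mRNA quantified by RT-PCR, fluorescent labeling, HpaI digestion and capillary electrophoresis; bidirectional fit versus DMSO.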

Test [18] in a line: ATG_GATA_CIS: Attagene CIS-FACTORIAL HepG2 Assay for human GATA Binding Protein (AID 2282944). The settings on record: HepG2 GATA cis-element reporter, Attagene multiplex mRNA; actives raise or lower the signal. The essentials: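 Endogenous transcription factor activity was captured through cis-promoter-driven reporters in transfected HepG2 cells. After 24 h exposure, reporter transcripts were quantified by RT-PCR with fluorescent capillary electrophoresis, and responses fitted both directions against DMSO.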

Test [19] is described as follows: ATG_GLI_CIS: Attagene CIS-FACTORIAL HepG2 Assay for human Zinc Finger Protein GLI1 (AID 2282945). The settings on record: HepG2, Attagene cis-factorial reporter mRNA, GLI element; actives raise or lower the signal. The essentials: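 Transiently transfected HepG2 cells report endogenous transcription factor activity via cis-element-driven reporter units. After 24 h compound exposure, reporter mRNA was measured by RT-PCR with capillary electrophoresis; bidirectional fitting against DMSO baseline.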

Test [20] can be described thus: ATG_ERE_CIS: Attagene CIS-FACTORIAL HepG2 Assay for Estrogen Response Element (ERE) (AID 2282940). The conditions noted are these: HepG2 ERE cis-reporter, Attagene RNA transcript; actives raise or lower the signal. An outline of the steps:
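Cells used were human hepatoma HepG2, transfected with multiple reporter transcription units under cis-regulatory promoters. Reporter mRNA, read 24 h post-dosing via fluorescent RT-PCR products on capillary electrophoresis, was fitted bidirectionally relative to DMSO.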

The source made the active and inactive calls. How the source made its calls: active means hit-call score of the fitted dose curve at least 0.9, where 1 is the maximum; inactive means score below 0.9.

Chain of CCAAT/enhancer-binding protein beta (Homo sapiens) (P17676 whole entry, looked up): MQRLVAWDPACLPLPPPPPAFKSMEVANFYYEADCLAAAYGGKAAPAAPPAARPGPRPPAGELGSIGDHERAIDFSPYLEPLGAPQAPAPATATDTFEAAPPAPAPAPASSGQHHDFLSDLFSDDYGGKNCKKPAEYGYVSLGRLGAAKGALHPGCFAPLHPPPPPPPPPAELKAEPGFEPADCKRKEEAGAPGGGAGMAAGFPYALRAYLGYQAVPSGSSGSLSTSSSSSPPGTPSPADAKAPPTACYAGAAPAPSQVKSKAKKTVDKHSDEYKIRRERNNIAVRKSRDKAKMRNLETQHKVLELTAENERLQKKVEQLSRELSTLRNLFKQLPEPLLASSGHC
Chain of Retinoic acid receptor alpha (Homo sapiens) (P10276 whole entry, looked up): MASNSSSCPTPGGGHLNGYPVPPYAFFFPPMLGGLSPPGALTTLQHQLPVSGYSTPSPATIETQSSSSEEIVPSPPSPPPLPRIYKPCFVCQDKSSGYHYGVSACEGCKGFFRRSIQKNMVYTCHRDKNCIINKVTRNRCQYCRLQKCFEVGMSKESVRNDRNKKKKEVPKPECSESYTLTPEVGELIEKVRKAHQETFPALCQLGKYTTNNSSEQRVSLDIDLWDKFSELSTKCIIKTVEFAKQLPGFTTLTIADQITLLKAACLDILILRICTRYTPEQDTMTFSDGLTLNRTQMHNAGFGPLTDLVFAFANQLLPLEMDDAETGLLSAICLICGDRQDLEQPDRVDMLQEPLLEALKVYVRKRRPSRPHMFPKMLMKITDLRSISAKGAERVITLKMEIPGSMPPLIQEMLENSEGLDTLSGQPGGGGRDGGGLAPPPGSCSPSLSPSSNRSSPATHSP
Chain of Transcription factor E2F1 (Homo sapiens) (Q01094 whole entry, looked up): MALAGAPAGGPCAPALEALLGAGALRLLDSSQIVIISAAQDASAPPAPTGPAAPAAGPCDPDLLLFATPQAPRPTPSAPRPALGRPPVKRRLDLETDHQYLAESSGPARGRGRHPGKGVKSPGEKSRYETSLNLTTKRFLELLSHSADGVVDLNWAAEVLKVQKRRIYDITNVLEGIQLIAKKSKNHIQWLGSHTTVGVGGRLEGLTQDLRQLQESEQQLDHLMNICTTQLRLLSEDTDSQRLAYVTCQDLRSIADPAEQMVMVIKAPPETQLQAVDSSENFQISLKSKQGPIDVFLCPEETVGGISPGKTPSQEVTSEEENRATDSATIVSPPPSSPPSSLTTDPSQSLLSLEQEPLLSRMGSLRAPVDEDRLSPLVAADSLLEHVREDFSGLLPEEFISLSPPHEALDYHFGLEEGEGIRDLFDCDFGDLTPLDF
Chain of Aryl hydrocarbon receptor (Homo sapiens) (P35869 whole entry, looked up): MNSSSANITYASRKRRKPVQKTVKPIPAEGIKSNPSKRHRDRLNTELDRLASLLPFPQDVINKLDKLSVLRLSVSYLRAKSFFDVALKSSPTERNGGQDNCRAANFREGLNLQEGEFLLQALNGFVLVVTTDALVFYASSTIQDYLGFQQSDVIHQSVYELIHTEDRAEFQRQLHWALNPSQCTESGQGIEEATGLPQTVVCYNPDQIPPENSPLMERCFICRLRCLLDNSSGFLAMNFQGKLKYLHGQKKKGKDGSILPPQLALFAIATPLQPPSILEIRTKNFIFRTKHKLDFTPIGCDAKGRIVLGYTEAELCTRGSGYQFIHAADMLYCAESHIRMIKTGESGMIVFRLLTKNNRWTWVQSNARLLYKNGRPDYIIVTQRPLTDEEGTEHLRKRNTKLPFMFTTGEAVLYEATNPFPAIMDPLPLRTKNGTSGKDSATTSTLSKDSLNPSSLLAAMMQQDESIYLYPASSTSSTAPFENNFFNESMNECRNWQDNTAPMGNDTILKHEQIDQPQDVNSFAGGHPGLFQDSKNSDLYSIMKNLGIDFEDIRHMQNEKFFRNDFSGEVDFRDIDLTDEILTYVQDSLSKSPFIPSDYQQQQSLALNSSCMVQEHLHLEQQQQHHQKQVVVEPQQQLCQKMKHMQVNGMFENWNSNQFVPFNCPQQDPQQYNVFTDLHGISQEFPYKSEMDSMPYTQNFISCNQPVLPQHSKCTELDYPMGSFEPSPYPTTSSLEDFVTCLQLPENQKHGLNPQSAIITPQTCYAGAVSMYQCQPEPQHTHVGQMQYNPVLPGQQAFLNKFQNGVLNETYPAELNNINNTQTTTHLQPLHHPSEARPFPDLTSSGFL
Chain of Hepatocyte nuclear factor 3-beta (Homo sapiens) (Q9Y261 whole entry, looked up, the tested form may be a part): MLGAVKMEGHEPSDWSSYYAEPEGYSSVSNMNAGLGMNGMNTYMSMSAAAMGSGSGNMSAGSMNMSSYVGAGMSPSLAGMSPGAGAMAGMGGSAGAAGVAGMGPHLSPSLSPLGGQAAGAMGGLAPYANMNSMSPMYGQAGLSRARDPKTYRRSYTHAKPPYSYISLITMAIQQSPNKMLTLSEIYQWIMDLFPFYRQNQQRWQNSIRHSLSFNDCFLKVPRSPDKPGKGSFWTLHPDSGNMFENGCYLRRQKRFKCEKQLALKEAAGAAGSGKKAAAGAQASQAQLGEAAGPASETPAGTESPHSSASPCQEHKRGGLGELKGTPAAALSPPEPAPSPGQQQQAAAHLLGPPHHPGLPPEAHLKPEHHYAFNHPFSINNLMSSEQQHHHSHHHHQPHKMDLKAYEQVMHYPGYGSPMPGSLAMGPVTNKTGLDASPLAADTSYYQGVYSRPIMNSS

In the case of `c1ccc(CCc2ccccc2)cc1`, the result in [1], in test [2], in [3], in test [5], in test [7] and in [8] was inactive. For the same molecule, the outcome in [9], in test [10], in [11], in test [12], in test [13] and in test [14] was inactive. The outcome in test [15], in [16], in test [17], in [18] and in test [19] was inactive. For the same molecule, the AC50 (commonly the concentration at which the activity in the assay is half-maximal) in test [4] is 161 µM (active); in test [6], 172 µM (active).
On to `CCCCCCCCCCCCCC(=O)OCC(O)CO` (stereo not drawn), for which the molecule was called inactive in test [1], in test [2], in test [3], in [4], in test [5] and in test [6]. For the same molecule, the outcome in test [7], in [8], in test [9], in test [10], in [11] and in test [12] was inactive. Further, the result in [13], in test [14], in test [15], in [16], in test [17] and in test [18] was inactive. Besides, the call in test [19] was inactive.
With `COC(=O)C=C(C)CCC=C(C)C`, the result in [1], in [2], in test [3], in [4], in test [5] and in test [6] was inactive. The result in test [7], in test [8], in [9], in test [10], in [11] and in test [12] was inactive. In addition, the result in test [13], in [14], in [20], in test [15], in [16] and in test [18] was inactive. Also, the molecule was called inactive in test [19].
`Cc1cc(CCC(=O)OCCOCCOCCOC(=O)CCc2cc(C)c(O)c(C(C)(C)C)c2)cc(C(C)(C)C)c1O`: the outcome in test [1], in [2], in test [3], in [4], in test [5] and in test [6] was inactive. Further, the result in test [7], in test [8], in [9], in [10], in test [11] and in [12] was inactive. The outcome in test [13], in test [14], in [15], in test [16], in test [17] and in test [18] was inactive. In addition, in test [19], the result was inactive.
In the case of `CCc1ccc(O)cc1`, the call in test [1], in test [2], in test [3], in [4], in test [6] and in test [7] was inactive. In addition, the call in test [8], in [9], in test [10], in test [11], in test [12] and in [13] was inactive. The molecule was classed as inactive in test [14], in test [15], in [16], in test [17], in [18] and in test [19]. In addition, the AC50 in test [5] was 68.7 µM (active).
Turning to `CCCCCC(C)=O`, the result in test [1], in [2], in [3], in test [4], in [5] and in test [6] was inactive. Also, the molecule was called inactive in [7], in [8], in test [9], in test [10], in test [11] and in test [12]. The molecule was called inactive in test [13], in [14], in [15], in test [16], in test [17] and in [18]. The result in test [19] was inactive.
`Nc1ccn([C@H]2CS[C@@H](CO)O2)c(=O)n1`: the call in test [1], in test [2], in [3], in [4], in test [5] and in test [6] was inactive. Besides, the call in [7], in test [8], in test [9], in test [10], in [11] and in test [12] was inactive. Moreover, the molecule was classed as inactive in test [13], in test [14], in test [15], in test [16], in [17] and in [18]. Besides, the result in test [19] was inactive.
